# Sampled rows, rich in hits. Any-hit rate of the full collection: about 2.3%.
# M1 PAM parental: nonselective activator or artifact in parental CHO-K1 calcium assay; activation, % at 3 µM; AID 602247; ATP EC20, Fluo-8 calcium fluorescence; 0% at ATP EC20, 100% at ATP max; 360,000 tested, 0.02% active;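 active = activation above the run cutoff, the mean activation of all test compounds plus 3 SD, cut at about 40% in these data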;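 also: peak over basal fluorescence ratio in a 140 s read after ATP addition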
# CHRM1 PAM: positive allosteric modulators of human M1 muscarinic receptor; P11229; CHO-K1 hM1, Fluo-8 calcium fluorescence, ACh EC20; 0% = ACh EC20, 100% = maximal ACh; activation, % at 3 µM; 360,000 tested, 0.088% active; in the data active = activation above about 19%, passing the limit was not always enough
# Target sequence (P11229 whole entry, looked up): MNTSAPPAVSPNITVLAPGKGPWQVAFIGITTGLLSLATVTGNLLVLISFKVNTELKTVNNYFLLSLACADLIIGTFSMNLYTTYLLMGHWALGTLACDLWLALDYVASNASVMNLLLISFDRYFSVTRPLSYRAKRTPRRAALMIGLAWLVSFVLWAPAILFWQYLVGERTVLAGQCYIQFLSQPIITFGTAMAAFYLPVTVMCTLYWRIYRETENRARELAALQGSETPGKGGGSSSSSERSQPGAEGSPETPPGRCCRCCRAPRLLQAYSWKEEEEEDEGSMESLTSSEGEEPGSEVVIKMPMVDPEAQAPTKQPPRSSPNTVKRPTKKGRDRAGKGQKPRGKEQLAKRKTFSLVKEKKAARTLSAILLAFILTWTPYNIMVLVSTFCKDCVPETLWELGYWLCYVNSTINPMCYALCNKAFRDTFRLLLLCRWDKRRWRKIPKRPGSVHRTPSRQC
# M1 ag parental: counter-screen for M1 agonists: effect in parental CHO-K1 cells. 360,000 tested, 0.48% active. activation, % at 3 µM. Fluo-8 calcium fluorescence; scaled to maximal ATP response, vehicle zero; in the data active = activation above about 15%;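 also: untransfected CHO-K1 host cells lacking M1 receptor as counterscreen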
# CHRM1 agonist: agonists of human M1 muscarinic receptor | activation, % at 3 µM | 360,000 tested, 0.33% active | CHO-K1 hM1, Fluo-8 calcium fluorescence, agonist mode; 0% DMSO, 100% acetylcholine EC100;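 active = activation above the run's mean compound activation plus 3 SD, cut at about 16% in these data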;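 also: peak over basal fluorescence ratio within a 140 s kinetic read after compound addition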
# M1 antag: blocks human M1 muscarinic receptor; P11229; CHO-K1 hM1, Fluo-8 calcium fluorescence, ACh EC80 antagonist; inhibition, % at 3 µM; 360,000 tested, 1.3% active; AID 588852;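 active = percent inhibition above its own plate's cutoff, namely the mean of that plate's compound wells plus 3 SD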;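 also: peak over basal fluorescence ratio during 140 s after agonist addition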
# CHO-K1 Ca antag: M1 antagonist counterscreen hit in parental CHO-K1 cells; ATP-induced calcium, Fluo-8 fluorescence; inhibition, % at 3 µM; 360,000 tested, 0.6% active;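 active = inhibition above a per-plate cutoff, the plate's mean sample inhibition plus 3 SD, cut at about 24% in these data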
# Numbers stand for hits; 0 = inactive; - = no result given.
SMILES,M1 PAM parental,CHRM1 PAM,M1 ag parental,CHRM1 agonist,M1 antag,CHO-K1 Ca antag
Cc1c(C(=O)N(Cc2ccccc2)C(C)C)oc2ccc(S(=O)(=O)N3CCOCC3)cc12,0,0,0,0,0,0
CCCS(=O)(=O)NC(=O)C1(C)CCN(C(=O)c2ccc(F)c(Cl)c2)C1 (stereo unspecified),0,0,0,0,0,0
Cc1ccc(NC(=O)CN2CCCN(S(=O)(=O)c3ccc(Br)s3)CC2)cc1,0,0,0,0,0,24
O=C(Nc1ccc2c(c1)OCCO2)C(c1cc2ccccc2o1)N1CCN(C/C=C/c2ccccc2)CC1 (stereo unspecified),46,0,0,0,36,0
COc1ccccc1CCNC(=O)c1cc(-c2ccccn2)nc2ccccc12,0,0,0,0,32.0,0
FC(F)(F)c1nc(-c2ccncc2)ncc1-c1nnnn1-c1ccccc1,0,0,0,0,0,0
Cc1ccccc1CN1CCN(CC2CC2)CC1CCO (stereo unspecified),0,0,0,0,0,0
Cc1ccc2c3c(cccc13)-c1ccccc1C2=O,0,0,0,0,0,0
O=C(O)c1cccc(-c2noc(-c3cccc(Cl)c3)n2)c1,0,0,0,0,0,0
CC(C)(C)c1cc(=O)[nH]c(SCc2ccccc2Cl)n1,0,0,0,0,0,0
O=C(NC1CCN(Cc2ccccc2)CC1)C1CCN(c2nnc(-n3cccc3)s2)CC1,0,0,0,0,51.0,0
C/C(=C\c1ccccc1)C(=O)Nc1ccc(Cl)cn1,0,0,0,0,31.4,0
CCC(=O)Nc1c2c(nn1-c1ccc(F)cc1)CS(=O)(=O)C2,0,0,0,0,0,0
O=C(CSc1nc(=O)n(CCCN2CCOCC2)c2c1CCCC2)Nc1cccc([N+](=O)[O-])c1,0,0,0,0,0,0
CCOC(=O)[C@]12CCCC=C1N(Cc1ccco1)C(=O)[C@H](CC(=O)NCC1CCCCC1)C2,0,-,0,-,-,0
CCOc1ccc(S(=O)(=O)Nc2cccc(C(=O)NCC(c3ccccc3)N(C)C)c2)cc1 (stereo unspecified),0,0,0,0,0,0
Cc1ccc([C@H]2C[C@H](O)[C@@H](n3cc(-c4ccc(F)cc4)nn3)CN2CC2CCCCC2)cc1,0,0,0,0,0,0
c1ccc(-c2csc3ncnc(NCCN4CCOCC4)c23)cc1,0,0,0,0,0,0
CC1(c2ccc(OC(F)F)cc2)NC(=O)N(CC(=O)Nc2ccc(Cl)cc2F)C1=O (stereo unspecified),0,0,0,17,0,0
Oc1ccc(Nc2nnc(-c3ccc(O)cc3)c3ccccc23)cc1,0,0,0,0,36,0
COc1ccc(C)c2sc(N(CCCN(C)C)C(=O)c3ccc(S(=O)(=O)N4CCc5ccccc5C4)cc3)nc12,0,0,19,0,0,0
CCNc1nc(Oc2ccc(=O)n(-c3ccccc3)n2)nc(N(C)C)n1,0,0,0,0,0,0
CC(C)(C)OC(=O)N1CCC(c2cc(=O)n3[nH]cc(C(=O)NC4CCCC4)c3n2)CC1,0,26,0,0,0,0
CC1=C(C(=O)N(C(C)C)C(C)C)CC(CC(=O)NCCCCc2ccccc2)C(=O)N1Cc1ccc(C(C)(C)C)cc1 (stereo unspecified),0,0,0,0,0,0
O=[N+]([O-])c1ccc(-c2nc(Nc3cccc(O)c3)c3ccccc3n2)cc1,0,0,20,0,0,0
SMILES,M1 PAM parental,CHRM1 PAM,M1 ag parental,CHRM1 agonist,M1 antag,CHO-K1 Ca antag
CC1(Cc2ccc(Cl)s2)C(=O)Nc2c(Cl)ccc(Cl)c21 (stereo unspecified),0,0,0,0,32.0,0
CCCOc1ccc(C(C(=O)OCCN(CC)CC)c2ccccc2)cc1 (stereo unspecified),0,0,0,0,98,0
CC(C)c1ccccc1OCCCCN1CCCCC1,0,0,0,0,64.5,0
O=C(NCc1ccccc1Cl)C1CCCN(c2ncnc3c2nc2n3CCCCC2)C1 (stereo unspecified),0,0,0,0,0,0
CC(C)C(C(=O)Nc1nccs1)c1ccc(Cl)cc1 (stereo unspecified),0,0,0,0,0,0
Cc1ccc(S(=O)(=O)NC2=NCN(Cc3ccccc3)CN2)cc1,0,0,0,0,0,0
COc1ccc2c(c1)CCc1cc(C(=O)N3CCN(c4ccc(N5CCOCC5)nn4)CC3)sc1-2,0,0,0,0,0,31
CC(C)Cc1ccc(C(C)C(=O)Nc2ccc(O)cc2)cc1 (stereo unspecified),0,0,29,54,50,34
C[C@@]12C(=O)Nc3cc(F)ccc3C(=O)N1[C@H]1c3ccccc3OC[C@@H]1[C@@H]2c1ccccc1,0,0,0,0,75.2,0
CN(C(=O)CCc1ccccc1F)C1CCCN(Cc2ccccc2F)C1 (stereo unspecified),0,0,0,0,0,0
O=C(O)CN=C(NS(=O)(=O)c1ccccc1)c1ccccc1,0,0,0,0,0,0
C/C(=N\NC(N)=S)c1ccc(-n2ccnc2)cc1,0,29,0,0,0,0
COc1ccc(CN(C)CC(=O)Nc2cccc(S(=O)(=O)N(C)c3ccccc3)c2)c(OC)c1,0,0,0,0,0,0
COc1ccc2c(c1)Sc1ccccc1N2CCN(C)C,0,0,0,0,48,0
CC(=O)c1cccc(NC(=S)NC(=O)Cc2ccc(Cl)cc2)c1,0,0,0,21,0,0
Cc1sc2ncnc(N3CCN(S(=O)(=O)c4ccc(F)cc4)CC3)c2c1C,0,0,0,0,29,0
CN(C)c1ccc2c(c1)OC(N)=C(C#N)C2c1cccc(F)c1 (stereo unspecified),0,0,17.2,0,0,0
CCc1ccc(-c2nc(CS(=O)CC(=O)NCCCN3CCC(C)CC3)c(C)o2)cc1 (stereo unspecified),0,0,0,0,0,0
Cc1cc2ncn(C3CC(=O)N(Cc4ccccc4)C3=O)c2cc1C (stereo unspecified),0,0,17,0,0,0
CCn1c(C)cs/c1=N\C(=S)Nc1ccccc1C,0,0,0,0,0,23.9
O=C(CSc1ccc(S(=O)(=O)N2CCOCC2)cn1)Nc1ccc(F)c(F)c1,0,0,0,0,39,0
O=C(NNC(=S)NC(=O)c1ccc(Br)cc1)c1ccc([N+](=O)[O-])cc1,0,0,0,47,0,0
CC1Cc2nc(SCC(=O)NCc3ccccc3)n(Cc3ccccc3)c(=O)c2S1 (stereo unspecified),0,0,0,0,53.2,0
